An excerpt weighted towards active compounds, which were near 4.6% of everything screened.
TRHR agonist: agonists of human TRH receptor | P34981 | TRHR cells, calcium flux fluo-8, FDSS agonist mode | AID 493084 | activation, % at 2 µM | 360,000 tested, 0.18% active
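TRHR-expressing cells, plated overnight in medium with 10% serum, were loaded with fluo-8 calcium dye at room temperature. After a 10 s baseline, library compound was pin-added and calcium release was recorded kinetically (ex 480/em 530) as agonist response.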
D1 ag: agonists of human D1 dopamine receptor. HEK293 T-REx D1 cells, calcium flux, agonist mode. activation, % at 2 µM. 360,000 tested, 1% active. AID 504660
Target sequence (P21728 whole entry, looked up): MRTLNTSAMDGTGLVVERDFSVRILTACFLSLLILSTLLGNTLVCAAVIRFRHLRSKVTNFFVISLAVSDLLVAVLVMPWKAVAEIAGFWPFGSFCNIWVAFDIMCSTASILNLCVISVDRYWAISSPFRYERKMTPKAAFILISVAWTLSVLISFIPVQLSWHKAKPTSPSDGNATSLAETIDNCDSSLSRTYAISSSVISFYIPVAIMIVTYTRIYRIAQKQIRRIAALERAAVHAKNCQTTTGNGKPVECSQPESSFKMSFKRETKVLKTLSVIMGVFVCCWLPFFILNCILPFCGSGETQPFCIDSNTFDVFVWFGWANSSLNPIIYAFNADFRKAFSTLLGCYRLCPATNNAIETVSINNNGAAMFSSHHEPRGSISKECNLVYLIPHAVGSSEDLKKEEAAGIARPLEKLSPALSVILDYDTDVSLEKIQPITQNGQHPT
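Agonism was scored from calcium flux recorded over 180 s (1 read/s) after pintool compound addition, following a 10-cycle baseline. Cells were inducible force-coupled HEK293 TREx D1, plated overnight at 30 C and loaded with no-wash calcium dye.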
TRHR PAM: TRH receptor (human) allosteric enhancement | TRHR cells, fluo-8 calcium fluorescence, EC20 TRH enhancement | 360,000 tested, 0.66% active | enhancement, % at 2 µM | P34981 | AID 493056; in the data active = enhancement above about 30%
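TRHR-expressing cells loaded with fluo-8 calcium dye were read kinetically (ex 480/em 530) during compound addition, then stimulated with an EC20 of TRH (10 nM final). Enhancement of the Gq-mediated intracellular calcium response was scored.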
D1 antagonist: blocks dopamine activation of the human D1 receptor | activity change, negative = inhibition, % at 10 µM | AID 504652 | HEK293 TREx D1 cells, calcium flux, dopamine EC80; hits give low values | 360,000 tested, 3.2% active; in the data active = activity change below about -30%
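Tetracycline-induced HEK293 T-REx cells with force-coupled D1 receptor were loaded with a no-wash calcium dye. Compound was added after a 10 s baseline and read kinetically for 180 s; EC80 dopamine was then added and calcium flux followed another 180 s.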
D1 potentiator: enhances dopamine response at the human D1 receptor; AID 504651; P21728; potentiation, % at 10 µM; 360,000 tested, 0.036% active; HEK293 TREx D1 cells, calcium flux, dopamine EC20 potentiation; in the data active = potentiation above about 30%
Large screens that a line does not name were inactive; ! = repeats disagree. Cut-off read from the data, not from the text of the source, unless noted: active = activation above about 30%; inactive = the rest.

Cc1cccc(C[C@H](C(=O)O)N2C(=O)c3ccc(C(=O)O)cc3C2=O)c1	D1 antagonist -32
Cc1ccc2cc(CCNC(=O)c3cccc([N+](=O)[O-])c3)c(=O)[nH]c2c1	none
COc1cccc(/C=C/C(=O)c2ccc(NS(=O)(=O)c3ccc(C)cc3)cc2)c1	D1 antagonist -60
CSCCCNC(=S)Nc1ccc(N2CCOCC2)cc1N1CCOCC1	none
CCCCc1ccc(S(=O)(=O)Nc2ccc(C)c(NS(C)(=O)=O)c2)cc1	D1 antagonist -35.1
CCc1c(-c2ccccc2)nc2ccccc2c1C(=O)NCc1ccc(C)cc1	none
CCN(CC)c1ccc2cc(-c3nc(-c4ccc(Cl)cc4Cl)cs3)c(=O)oc2c1	D1 ag 119
Cc1oc(-c2ccc(Cl)cc2)nc1CN1CCCC(C(=O)NCCc2ccccc2)C1 (configuration not stated)	none
COc1ccc(CCNC(=O)c2ccc3c(Cl)c4c(nc3c2)CCCC4)c(OC)c1	none
O=C(CN1C(=O)/C(=C\c2ccccc2Cl)Sc2ccccc21)NCCCN1CCOCC1	none
COc1ccc(/C=C/C(=O)N2CCC(c3nc4ccccc4o3)CC2)cc1OC	none
CN(C)S(=O)(=O)c1ccc(C(=O)OCC(=O)Nc2cccnc2Cl)cc1	D1 antagonist -33.2
COc1ccc(-c2cc(C(=O)OCc3ccccn3)c3ccccc3n2)cc1	D1 antagonist -34
O=C(O/N=C1/CCCc2occc21)c1ccc(Cl)cc1Cl	D1 antagonist -33
CCSc1nnc(NC(=O)C2C3CCC(C3)C2C(=O)O)s1 (configuration not stated)	none
COc1ccc(Nc2ncnc3c2nc2n3CCCC2)cc1Cl	none
CCOC(=O)/C(N=Nc1c(C)n(C)n(-c2ccccc2)c1=O)=C(/O)c1ccccc1	none
COc1ccc(Cl)cc1NC(=O)CN(c1cccc(C)c1C)S(C)(=O)=O	none
CCn1c(=N)n(CC(O)COc2cccc(C)c2)c2ccccc21 (configuration not stated)	D1 ag 79
CC1=CC(C)(C)Nc2ccc(Cc3ccc4c(c3)C(C)=CC(C)(C)N4)cc21	TRHR PAM 38.4
Cc1cccc(-c2cc(C(=O)Nc3ccncc3)c3ccccc3n2)c1	D1 antagonist -41
CC(C)N(Cc1nc2ccccc2[nH]1)C(C)C	D1 antagonist -33.9
CCC(=O)Nc1cccc(C(=O)OCC(=O)c2ccccc2Cl)c1	D1 antagonist -37
Cc1c(C)n(C)c2ccc(C(=O)NCCCN3CCN(c4ccccc4F)CC3)cc12	none
COc1ccc(NC(=O)CSc2nc3c(oc4ccccc43)c(=O)n2Cc2ccco2)cc1Cl	none
CCOC(=O)CSc1nc2ccc(N)cc2s1	none
Nc1ncc(Br)cc1S(=O)(=O)Nc1cc(C(F)(F)F)cc(C(F)(F)F)c1	D1 antagonist -34.0
COc1ccccc1-c1noc(-c2ccccc2C(=O)NCC2CCCO2)n1 (configuration not stated)	none
CCOc1ccc(CCNC(=O)c2ccc(-c3nc(COc4ccc(C)cc4)c(C)o3)cc2)cc1	none
O=C(CSC1=NC(=O)C(c2ccccc2)C(=O)N1)Nc1ccccc1Cl (configuration not stated)	none
Cc1ccc(C)c(NC(=O)Cn2c(=O)n(Cc3ccco3)c(=O)c3ccc(C(=O)NC4CCCC4)cc32)c1	none
CN1CCN(CCCNC(=O)c2ccc(/C=C3\Sc4ccccc4N(Cc4ccccc4F)C3=O)cc2)CC1	D1 antagonist -30
COc1cc(NC(=O)c2c(F)c(F)c(OC)c(F)c2F)ccc1NC(=O)c1cccs1	D1 antagonist -46
Cc1cc(=O)n2nc(N3CCC(C(=O)Nc4c(C)cccc4C)CC3)sc2n1	none
Cc1ccc(N/C(N)=N/c2nc(CSc3nnc(N)s3)cc(=O)[nH]2)cc1	D1 antagonist -34.0
Cc1ccc2occ(/C=N/NC(=O)c3ccncc3)c(=O)c2c1	D1 antagonist -34
Cc1ccc(CSc2nc3ccc(NC(=O)C(C)C)cc3s2)cc1	none
COc1ccc(N2CCN(CC(O)COCCOc3ccc(Br)cc3)CC2)cc1 (configuration not stated)	none
Cc1ccc(Cl)cc1N1CCN(S(=O)(=O)c2cn(C)c(C)n2)CC1	none
CCOCCCNC(=O)c1cc(=O)[nH]c2ccc(S(=O)(=O)N3CCCC3)cc12	none
O=C(Oc1ccc2c(c1)O/C(=C\c1ccncc1)C2=O)c1cccs1	D1 ag 37
Cc1ccc(CN(Cc2ccco2)C(=O)COc2ccc(C(C)C)cc2)cc1	D1 ag 46.2, D1 antagonist -55.8
COc1ccc(O)c(CN2CCCC(C(=O)Nc3cccc(-n4cccn4)c3)C2)c1 (configuration not stated)	D1 antagonist -68
O=C(Cn1c(C(=O)NCC2CCCO2)cc2sccc21)c1ccccc1 (configuration not stated)	D1 antagonist -50
Cc1cccc(C2N3CC4(C(C)C)CN2CC(C(C)C)(C3)C4=O)c1 (configuration not stated)	none
Cc1ccc(CNc2ncnc3c2cnn3-c2ccccc2)cc1	D1 ag 53
O=C(N/N=C/c1ccc([N+](=O)[O-])o1)c1cc2ccccc2o1	none
O=C(c1ccc2c(c1)OCO2)C1CCCN(C2CCN(CCc3ccccc3)CC2)C1 (configuration not stated)	D1 antagonist -32
Cc1nc(Br)c(Br)c(C)c1Br	D1 antagonist -30.7
CC1(C)SCC(C(=O)O)NC1=O (configuration not stated)	D1 antagonist -34
CN1N=C2c3ccccc3CCC2C1c1ccc(C(F)(F)F)cc1 (configuration not stated)	D1 antagonist -82
O=[N+]([O-])c1ccc(-n2nnnc2-c2ccccc2)cc1	TRHR PAM 35.6
CCOc1ccc(CN2CCN(Cc3[nH]c4ccccc4c3C)CC2CCO)cc1 (configuration not stated)	D1 ag 48
N#Cc1nc(Nc2cc(Cl)cc(Cl)c2)nc(NC2CCCC2)n1	none
CCn1c(=O)c2cc(C(=O)N(CC(C)C)CC(C)C)sc2c2ccccc21	none
O=C(Nc1cccc(C(F)(F)F)c1)C1CCN(S(=O)(=O)c2ccc(N3CCCC3=O)cc2)CC1	D1 antagonist -47.4
Cc1nc2ccccc2n1CCc1nc2c3ccccc3nc(SCc3ccccc3F)n2n1	none
CCCN1CCC(=O)N([C@H](CSc2ccc(OC)cc2)CC(C)C)CC1	D1 antagonist -34
Cc1ccc(OCC(=O)Nc2ccc3nc(SCC(=O)N(C)c4ccccc4)sc3c2)cc1	none
O=C(Nc1ccc2nn(-c3ccc(F)cc3)nc2c1)c1cccc2c(Cl)cccc12	none
CC(=O)c1cccc(NC(=O)CCn2nc(C)c(S(=O)(=O)N(C)C)c2C)c1	D1 antagonist -47
O=C(CNC(=O)c1ccc(Cl)cc1Cl)OCC(=O)N1CCCC1	none
CCc1cc(=O)oc2cc(O[C@@H]3O[C@H](CO)[C@@H](O)[C@H](O)[C@H]3O)c(Cl)cc12	TRHR PAM 33
CSc1ccccc1NC(=O)c1ccc(CN2CCOCC2)cc1	none
CCN(C(=O)c1cc2c(=O)n(CC)c3ccccc3c2s1)c1cccc(C(F)(F)F)c1	none
Cc1c(C)c2c(c(C)c1O)CCC(C)(C(=O)O)O2 (configuration not stated)	none
CN(c1ncnc2onc(-c3cccc(Cl)c3)c12)C1CCCCC1	none

High-throughput results (PubChem BioAssay)
